Active and inactive are the calls of the source. No stated cut-off is given here; in the data, active means inhibition above about 28%; inactive means the rest.
Assay: StAR promoter reporter inhibitors, counter-screen for LRH-1 inverse agonist project, cell-based, luminescence, high throughput (AID 651611)
Conditions: StAR promoter luciferase reporter counterscreen, at 3.6 µM, active compounds read high

Structure (SMILES)	inhibition
CCCOc1ccc(Cn2cnc3ccccc32)cc1	5.08% (inactive)
O=C(Cn1cc(COc2ccc(C(=O)c3ccccc3)cc2)nn1)c1ccc(O)cc1	25.8% (inactive)
COc1ccccc1N1CCN(C(=O)C2c3ccccc3Oc3ccccc32)CC1	34.4% (active)
CS(=O)(=O)N1CCc2cc(-c3csc(NC(=O)Cc4cccs4)n3)ccc21	12.6% (inactive)
C=CC[n+]1c(-c2ccc(Cl)cc2Cl)csc1Nc1c(C)n(C)n(-c2ccccc2)c1=O	10.3% (inactive)
O=C(Nc1cccc2ncccc12)c1ccc([N+](=O)[O-])o1	16.2% (inactive)
COc1cc(/C=C2/SC(=Nc3ccc(O)cc3)NC2=O)ccc1O	38.7% (active)
N#CCc1ccc(OCCCN2CCC(C(O)(c3ccccc3)c3ccccc3)CC2)cc1	8.39% (inactive)
CCn1c2ccccc2c2cc(/C=N/n3c(-c4cc(C)[nH]n4)n[nH]c3=S)ccc21	11.8% (inactive)
Cc1onc(-c2c(F)cccc2Cl)c1C(=O)Nc1cccc2nsnc12	8.33% (inactive)
COc1ccc(O)c(/C=N/Nc2nc(Nc3ccccc3)nc(-n3nc(C)cc3C)n2)c1	21.3% (inactive)
COc1ccccc1N1CCN(C(=O)CSc2nc3ccccc3o2)CC1	-10.2% (inactive)
Cc1cccc(NC(=O)CSc2nc3[nH]ncc3c(=O)[nH]2)c1C	11.6% (inactive)
Cc1cc2ccccn2c1C(=O)c1cccc([N+](=O)[O-])c1	10.1% (inactive)
CCc1ccccc1NC(=O)CSc1nnc([C@@H](NC(=O)OC(C)(C)C)C(C)C)o1	5.95% (inactive)

Reference: PubChem BioAssay
